Reference: publication PMC5540273 (PLoS ONE, 2017)

Experiments:
Conditions in all cases: concentration: 1 μM, replicates: in singlicate; n = 1
PDPK1 = tested on: PDPK1
PFTAIRE2 = tested on: PFTAIRE2
PFTK1 = tested on: T1, PFTK1
T1 construct: gene CDK14

PHKG1 = tested on: PHKG1
PHKG2 = tested on: PHKG2
PIK3C2B = tested on: PIK3C2B
PIK3C2G = tested on: PIK3C2G
PIK3CA = tested on: PIK3CA
PIK3CB = tested on: PIK3CB
PIK3CD = tested on: PIK3CD
PIK3CG = tested on: PIK3CG
PIK4CB = tested on: T2, PIK4CB
T2 construct: gene PI4KB

PIKFYVE = tested on: PIKFYVE
PIM1 = tested on: PIM1
PIM2 = tested on: PIM2
PIM3 = tested on: PIM3
PIP5K1A = tested on: PIP5K1A
PIP5K1C = tested on: PIP5K1C
PIP5K2B = tested on: PIP5K2B
PIP5K2C = tested on: T3, PIP5K2C
T3 construct: gene PIP4K2C
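Also: KINOMEscan kinase panel screen.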

SMILES	%Inh (PDPK1)	%Inh (PFTAIRE2)	%Inh (PFTK1)	%Inh (PHKG1)	%Inh (PHKG2)	%Inh (PIK3C2B)	%Inh (PIK3C2G)	%Inh (PIK3CA)	%Inh (PIK3CB)	%Inh (PIK3CD)	%Inh (PIK3CG)	%Inh (PIK4CB)	%Inh (PIKFYVE)	%Inh (PIM1)	%Inh (PIM2)	%Inh (PIM3)	%Inh (PIP5K1A)	%Inh (PIP5K1C)	%Inh (PIP5K2B)	%Inh (PIP5K2C)
CCc1nc(-c2cccc(C)c2)c(-c2ccncc2)s1	1%	0%	14%	0%	9%	0%	3%	0%	4%	0%	0%	0%	39%	17%	0%	29%	0%	36%	19%	25%
Cn1c(=O)c(F)c(Nc2ccc(I)cc2F)c2c(=O)n(OC[C@H](O)CO)cnc21	21%	2%	0%	23%	0%	0%	0%	0%	0%	0%	0%	0%	6%	5%	13%	0%	11%	22%	9%	12%
O=C(NCCNc1ccnc(Nc2ccc(F)cc2)n1)Nc1ccc2c(c1)OCO2 [GSK1379882]	0%	25%	0%	8%	7%	7%	0%	7%	0%	0%	10%	17%	8%	21%	0%	11%	7%	66%	0%	24%
COc1ccc(-n2cnc3c(N)ncnc32)cc1 [SKF-97236]	12%	20%	17%	0%	0%	0%	27%	2%	9%	0%	51%	23%	0%	19%	0%	0%	0%	33%	6%	6%
O=C(Nc1ccc2c(c1)OCO2)NC1CCN(c2ccnc(NCc3ccc(F)cc3)n2)CC1 [GSK1379859]	0%	10%	14%	0%	0%	0%	0%	0%	0%	0%	0%	2%	0%	8%	0%	0%	0%	19%	2%	0%
Cc1nnc(-c2ccc(C)c(-c3ccc(C(=O)O)cc3)c2)o1 [GW608005]	4%	11%	0%	2%	0%	0%	3%	0%	0%	6%	0%	0%	0%	18%	0%	0%	0%	6%	0%	0%
COc1cc2nccc(Nc3cccc(Oc4ccccc4)c3)c2cc1OC.Cl [GW284543]	0%	31%	2%	2%	0%	39%	0%	0%	0%	55%	0%	0%	29%	0%	0%	0%	0%	48%	18%	8%
COc1cccc(C2=C(Nc3cccc(C(=O)O)c3)C(=O)NC2=O)c1 [SB-390770]	0%	13%	0%	0%	1%	0%	22%	8%	0%	32%	5%	0%	0%	0%	0%	0%	5%	56%	4%	23%
O=C(Nc1n[nH]c2nc(-c3ccccc3)c(Br)cc12)C1CC1 [SB-708998]	20%	1%	7%	0%	0%	0%	9%	0%	0%	3%	0%	0%	0%	4%	0%	0%	0%	14%	33%	0%
CCS(=O)c1ccc(-c2coc3ccc(-c4nnc(C)o4)cc23)cc1 (centres unmarked)	0%	0%	9%	0%	0%	0%	15%	0%	32%	12%	0%	19%	3%	6%	27%	11%	0%	13%	0%	93%
